Test results published in PubChem BioAssay.
Activity calls are given as the source filed them.

Assay: probe aXIP binding to arrayed compounds – biochemical, NeuroSMM set, 635/667 nm fluorescence, primary screen (AID 1119);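 note: probe is the protein aXip251-270 applied at 1 µg/mL to compound-printed slides; binding of probe to printed compounds measured as 667 nm fluorescence plus signal to noise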
Settings: small-molecule microarray, higher = more signal, called active from +8 up or from −8 down

Composite Z-score, inactive:
CCCC[C@@H]1C[C@H]1[C@@H](NC(=O)c1cccs1)c1ccc(C(F)(F)F)cc1 -0.496, COC(=O)C1=CC(CCCO)=CC(C2CC2)N(C)C=C1C(=O)OC (stereo not given) 0.856, CC(=O)c1ccc(C(O)C2C=CC3C(=O)N(c4ccccc4)C(=O)C3N2Nc2ccc(C#N)cc2)cc1 (stereo not given) 0.824, COCCOC(=O)N1C(=O)[C@@]2(c3cc(C#CC4=CCCCC4)ccc31)[C@H](c1ccc(OCCO)cc1)N1[C@H](c3ccccc3)[C@H](c3ccccc3)OC(=O)[C@H]1[C@@H]2C(=O)NC[C@H](O)c1ccccc1 0.193, CCCC[C@@H]1C[C@H]1[C@@H](NC(=O)Cc1ccccc1)c1ccc(-c2ccccc2)cc1 0.378, CCCCN1CC=CC23O[C@@H]4/C=C\CCC(C)OC(=O)C4[C@H]2C(=O)N(C(CO)C(C)C)[C@@H]3C1=O (stereo not given in full) 0.443, CO[C@H]1O[C@H](CO)[C@@H](OC(=O)Nc2ccccc2-c2ccccc2)[C@H](OC(=O)Nc2ccc3c(c2)OCO3)[C@H]1OC(=O)Nc1ccc2c(c1)OCO2 0.806, C=CCN1C(=O)[C@@]2(O[C@@H](CCn3cc([C@H](O)c4ccccc4)nn3)[C@H]([Si](C)(C)c3ccc(OC)cc3)[C@H]2C)c2cc(N3CCC3=O)ccc21 0.346, C=CCN1C(=O)[C@@]2(CCS(=O)(=O)c3ccccc3)N=C(c3ccc(OCCCO)cc3)O[C@H]2c2ccccc21 -0.101, COC(=O)CCCCCCC(=O)Nc1ccc(NC(=O)CCCC[P+](c2ccccc2)(c2ccccc2)c2ccccc2)cc1 0.0895
